Reference: publication PMC5540273 (PLoS ONE, 2017)

Experiments:
JNK3 = tested on: T1, JNK3
T1 construct: gene MAPK10

LZK = tested on: T2, LZK
T2 construct: gene MAP3K13

MEK1 = tested on: T3, MEK1
T3 construct: gene MAP2K1

MEK2 = tested on: T4, MEK2
T4 construct: gene MAP2K2

MEK6 = tested on: T5, MEK6
T5 construct: gene MAP2K6
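Note: kd values determined as follow-up on hits from a single-replicate KINOMEscan panel screen.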

COC(=O)c1c(-c2ccccc2)c2cc(OC)ccc2c(=O)n1Cc1ccccc1
Kd (JNK3): 0.11 µM

Cn1ccc2ncnc(Oc3cccc(C(=O)Nc4ccccc4)c3)c21
Kd (LIMK1): > 10 µM

COc1ccc(C2=C(Nc3cccc(C(=O)O)c3)C(=O)NC2=O)cc1 [SB-390765]
Kd (LIMK1): > 10 µM

O=c1cc(N2CCOCC2)nc2n(Cc3cccc(Cl)c3Cl)ccn12 [GSK2286295]
Kd (LYN): > 10 µM

O=C(Nc1n[nH]c2cc(-c3cccc(F)c3F)ccc12)C1CC1 [SB-733894]
Kd (LZK): > 10 µM

COc1cccc(-c2cc(-c3c[nH]nc3-c3ccccn3)ccn2)c1 [GW680338]
Kd (MAK): > 10 µM

Cc1cc(-c2ccc3c(c2)CC[C@@H](N[C@@H](C)c2ccccc2)C3)cnc1N.Cl [GW412617]
Kd (MAP4K2): 0.043 µM

COc1cccc(NC(=O)NC2CCN(c3ccnc(Nc4ccc(F)cc4)n3)C2)c1 (stereo not drawn) [GSK1379721]
Kd (MAP4K4): > 10 µM
Kd (MAP4K5): > 10 µM

COc1ccccc1CNC(=O)c1cc(C(=O)c2ccccc2C)c[nH]1 [GSK364507]
Kd (MARK1): > 10 µM

Cc1ccc(NC(=O)Nc2cccc(Cl)c2)cc1-c1ccc(C(=O)Nc2ccncc2)cc1 [GSK1398468]
Kd (MEK1): > 10 µM

Cc1cccc(-c2nc(Nc3cccc(C(N)=O)c3)c3ccccc3n2)n1 [GW876019]
Kd (MEK1): > 10 µM

Fc1cc(Cl)ccc1Nc1ccnc2cc(-c3ccc(CN4CCCCC4)o3)ccc12 [GW560116]
Kd (MEK2): > 10 µM

CCCc1ccc(S(=O)(=O)NC2CCN(c3ccnc(Nc4ccc(F)cc4)n3)C2)cc1 (stereo not drawn) [GSK1379715]
Kd (MEK6): > 10 µM

CCn1c(-c2ccccn2)nc2cnccc21 [SB-736398]
Kd (MEK6): > 10 µM
